Source: publication PMC4336329 (PLoS ONE, 2015)
Among all 310,000 compounds or so, about 14,000 (4.5%) showed an effect of 50% or more. The effect is printed as a negative number. Only a selection was taken, and strong results are over-represented in it overall.

biological target: human ether-à-go-go-related gene (hERG) potassium channel (human, UniProt Q12809); assay: primary screen, population patch clamp on CHO cells stably expressing hERG; higher = less effect of the substance
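Also: peak tail current of the secondary pulse compared with the same well before compound.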

human ether-à-go-go-related gene (hERG) potassium channel, sequence (Q12809 whole entry, looked up): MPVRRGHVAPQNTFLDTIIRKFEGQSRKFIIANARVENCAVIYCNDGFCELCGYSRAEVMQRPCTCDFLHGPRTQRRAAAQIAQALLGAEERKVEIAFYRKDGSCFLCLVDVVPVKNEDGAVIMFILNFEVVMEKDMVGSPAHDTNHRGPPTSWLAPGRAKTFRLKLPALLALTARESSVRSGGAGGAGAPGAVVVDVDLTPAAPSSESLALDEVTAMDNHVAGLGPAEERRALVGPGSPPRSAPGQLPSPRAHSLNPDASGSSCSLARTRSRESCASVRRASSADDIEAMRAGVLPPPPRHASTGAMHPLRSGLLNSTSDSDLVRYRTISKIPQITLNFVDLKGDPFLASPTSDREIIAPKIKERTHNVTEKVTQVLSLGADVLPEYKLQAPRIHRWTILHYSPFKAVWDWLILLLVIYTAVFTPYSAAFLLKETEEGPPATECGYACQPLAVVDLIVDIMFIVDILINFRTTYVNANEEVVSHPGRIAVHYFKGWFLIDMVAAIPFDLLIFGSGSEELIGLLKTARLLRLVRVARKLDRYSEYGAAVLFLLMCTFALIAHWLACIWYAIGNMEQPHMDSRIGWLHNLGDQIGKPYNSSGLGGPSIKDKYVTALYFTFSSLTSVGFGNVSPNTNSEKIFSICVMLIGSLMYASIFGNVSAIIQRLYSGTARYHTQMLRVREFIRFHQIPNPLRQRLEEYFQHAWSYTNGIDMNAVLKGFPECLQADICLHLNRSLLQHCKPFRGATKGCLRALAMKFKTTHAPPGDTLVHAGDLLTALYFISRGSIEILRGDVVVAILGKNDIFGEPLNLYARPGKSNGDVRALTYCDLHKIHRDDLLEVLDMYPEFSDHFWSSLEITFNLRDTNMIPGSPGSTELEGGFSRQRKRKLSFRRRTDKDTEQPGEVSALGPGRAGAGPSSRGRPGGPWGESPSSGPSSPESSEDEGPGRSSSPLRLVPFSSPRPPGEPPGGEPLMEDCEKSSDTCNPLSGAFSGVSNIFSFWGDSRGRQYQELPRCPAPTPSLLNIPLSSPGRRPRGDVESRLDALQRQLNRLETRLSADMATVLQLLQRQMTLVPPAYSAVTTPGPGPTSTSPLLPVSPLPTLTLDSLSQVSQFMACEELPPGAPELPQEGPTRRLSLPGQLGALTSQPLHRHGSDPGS

Structure (SMILES) | hERG current change (%, negative = inhibition) at 10uM [%]
COc1ccc(-c2cn(-c3ccc(Br)cc3)c3[n+]2CCS3)cc1.[Br-] | -66.7
O=C1C2CCCN2C(c2ccccc2)N1c1nccs1 (centres unmarked) | 17.7
COCCNC(=S)N(Cc1cccnc1)Cc1ccc(OC)c(OC)c1.O=C(O)C(=O)O | 9.52
CCOC(=O)c1c(NC(=O)CNC2CCCCC2)sc(C)c1C | 10.3
COc1cccc(NC(=O)COC(=O)CC(NC(N)=O)c2ccc(Cl)cc2)c1 (centres unmarked) | -2.18
COc1ccc(CNCCc2ccc3c(c2)OCO3)c(OC)c1OC.O=C(O)C(=O)O | -29.9
COc1ccc(OC)c(CCNC(=O)Cn2ccc3cc(S(=O)(=O)N4CCCC4)ccc32)c1 | -13.9
COc1ccc(N2CCN(CC(=O)c3ccccc3)CC2)cc1 | 11
O=C(CSc1cccc(C(F)(F)F)c1)Nc1cc(S(=O)(=O)N2CCCC2)ccc1Cl | -5.28
O=S(=O)(c1cccc(F)c1)N1CCN(Cc2ccc3c(c2)OCO3)CC1 | -35.8
NS(=O)(=O)c1ccc(CCNC(=O)c2ccccc2OCc2ccc(F)cc2)cc1 | 4.16
CC1=C(C(=O)OCc2ccccc2)C(c2ccsc2)NC(=O)N1C (centres unmarked) | -37.7
COC(=O)[C@@]1(Cc2ccc(OC)cc2)[C@H]2c3cc(C(=O)N(C)C)n(CCSCCO)c3C[C@H]2CN1C(=O)c1ccccc1 | -18.4
O=C(CCCn1c(=O)oc2ccccc21)N1CCN(c2ccc(F)cc2)CC1 | -63.9
CC(C)c1nc2c(s1)CCc1onc(-c3cccc([N+](=O)[O-])c3)c1-2 | 16.4
NC(=S)N1CCCc2ccccc21 | -3.03
CCOC(=O)N1CCN(C(=O)COc2cccc3c2CCN(Cc2cccc(C)c2)C3=O)CC1 | -53.6
COC(=O)[C@H](CCSC)NC(=O)NC1CCN(Cc2ccccc2)CC1 | -12.9
O=c1oc2ccccc2c(N2CCCC2)c1CN1CCCC1 | 13
COc1cccc(CC(=O)NC2CCCN(Cc3ccc(Cl)cc3)C2)c1 (centres unmarked) | -26.3
COc1ccc(CC(=O)Nc2ccc(C#N)c(Cl)c2)cc1S(=O)(=O)N1CCOCC1 | -68.1

Structure (SMILES) | hERG current change (%, negative = inhibition) at 10uM [%]
Cc1ccc(Cn2nnnc2CN2CCC(O)(c3ccccc3F)CC2)cc1 | -21.5
Cl.OC1(c2ccccc2)CCN(Cc2ccccc2)C2CCCCC21 (centres unmarked) | -15.6
CCNS(=O)(=O)c1ccc(CCC(=O)NCCC2=CCCCC2)cc1 | -23.6
O=C(CN1CCN(S(=O)(=O)N2CCCCCC2)CC1)Nc1ccc(F)cc1 | -74.9
CCCCNc1ccc(S(N)(=O)=O)cc1[N+](=O)[O-] | -0.608
O=C(Nc1cc(Cl)ccc1Cl)c1noc2c1CCCC2 | 12.4
COc1ccc(-c2csc3ncn(Cc4ccccc4)c(=O)c23)cc1 | -0.922
Cc1ccc2[nH]c(=O)c(CN(C(=O)c3cccc([N+](=O)[O-])c3)C(C)C)cc2c1 | -50.5
CCN(C(=O)COC(=O)c1cc(-c2ccc(C)o2)nc2ccccc12)C1CCS(=O)(=O)C1 (centres unmarked) | -66.7
Cc1ccc(C(=O)ON=C2CCN(c3ccc([N+](=O)[O-])cc3)CC2)cc1 | -60.9
CCCCC[n+]1ccn(C2=C([O-])c3ccccc3C(=O)/C2=N\S(=O)(=O)c2ccc(Br)cc2)c1 | -39.1
CN(CC(=O)N1CCN(c2cccc(Cl)c2)CC1)S(=O)(=O)c1cccs1 | -32.9
Cc1ccc(S(=O)(=O)NN2C(=O)/C(=C/c3ccc(C(=O)O)cc3)SC2=S)cc1 | 19.9
COc1ccc(OCC(=O)Nc2cc(-c3nn4c(C)nnc4s3)ccc2C)cc1 | -4.85
O=C(/C=C/c1ccco1)Nc1ccc(N2CCCC2)cc1 | 10.5
O=C(OCC(=O)N1CCc2ccccc2C1)c1ccc(OC(F)F)cc1 | -80.2
CCOC(=O)N1CCC(=NNc2ccc(S(=O)(=O)N3CCOCC3)cc2[N+](=O)[O-])CC1 | -61.3
Cc1cc(NC(=O)CSc2nc3ccc(Cl)cc3[nH]2)no1 | 9.82
Cc1ccccc1NC(=O)c1cccnc1 | -7.59
CC(C)C[C@H]1C(=O)N2CCC[C@H]2[C@]2(O)O[C@](NC(=O)C3C=C4c5cccc6[nH]c(Br)c(c56)C[C@H]4N(C)C3)(C(C)C)C(=O)N12.CS(=O)(=O)O (some centres unmarked) | 20.4
C=CCc1ccc(OCCN2CCc3ccccc3C2)c(OC)c1.O=C(O)C(=O)O | -67.6

Structure (SMILES) | hERG current change (%, negative = inhibition) at 10uM [%]
O=C1C=C(NCc2ccccc2)C2(CCCCC2)O1 | 0.0967
Cc1ccc(SCC(=O)OCC(=O)N2CCN(C(=O)c3ccco3)CC2)c(C)c1 | -41.6
CN(C)CCCN(Cc1ccccc1)C(=S)NCc1ccccc1 | -24.7
Cc1cc(N2CC(C)OC(C)C2)n2cc(-c3ccccc3)nc2n1 (centres unmarked) | -61.7
O=C(CCCC(=O)N(CC(=O)NC1CCCCC1)Cc1ccc2c(c1)OCO2)Nc1ccccn1 | -54.3
CCOC(=O)NC1(C(F)(F)F)NC(=O)N(C2CCCCC2)C1=O (centres unmarked) | -3.7
O=C(CCCC(=O)N(CC(=O)NC1CCCC1)Cc1ccc2c(c1)OCO2)Nc1ccccn1 | -26.5
Cl.c1ccc2c(c1)nc1n2CCN1CCN1CCCC1 | -3.08
Cc1nc(C(C)NC(=O)CCc2nnc(-c3ccsc3)o2)cs1 (centres unmarked) | 15.8
Cc1cc(C)cc(C(=O)Nc2ccc(N3CCN(S(C)(=O)=O)CC3)cc2)c1 | 15.7
Cc1noc(C)c1CSCC(=O)Nc1cc(Cl)ccc1N1CCCCC1 | 1.96
O=C(COC(=O)CCNS(=O)(=O)c1cccc(C(F)(F)F)c1)NC(=O)NC1CCCCC1 | -14.4
CS/C(N)=N/S(=O)(=O)c1ccc(NC(C)=O)cc1 | 17.6
COc1ccc(Cl)cc1NC(=O)CN1CCC(n2nnc3ccccc32)CC1 | -10.4
CS(=O)(=O)N(CC(=O)N1CCN(Cc2ccc3c(c2)OCO3)CC1)c1ccc2c(c1)OCO2 | -58.9
COc1ccc(CC(C)N2CCN(c3ccccc3)CC2)cc1OC (centres unmarked) | -64
Br.C/C(CC1CC(COCC(C)C)OC1=O)=N\Nc1nc(-c2ccccc2)cs1 (centres unmarked) | -15.5
COc1ccc(CNC(=O)CSc2n[nH]c(N)n2)cc1 | 20.1
COc1ccccc1CNC(=O)C1CCN(c2nc3ccccc3o2)CC1 | -9.09
Cc1ccc(-c2nc(NC(=O)CSc3nnc4scc(-c5ccccc5)n34)ns2)cc1 | -1.19
Cc1cccc(C(=O)O/N=C(\N)Cc2ccc([N+](=O)[O-])cc2)c1 | -64.3

Structure (SMILES) | hERG current change (%, negative = inhibition) at 10uM [%]
O=C(COC(=O)c1ccc([N+](=O)[O-])o1)Nc1cccc(S(=O)(=O)N2CCOCC2)c1 | -19.4
O=C(COc1coc(CN2CCN(c3ccccc3)CC2)cc1=O)NC1CCCC1 | -13.6
CC(Oc1ccccc1)C(=O)N1CCN(c2ccc(N3CCOCC3)nn2)CC1 (centres unmarked) | -3.79
CCOC(=O)Nc1ccc2c(c1)N(C(=O)N(C)C)c1ccccc1CC2 | -6.99
COc1ccccc1N(C(=O)c1snc(C(N)=O)c1N)C(C(=O)NC1CCCC1)c1ccco1 (centres unmarked) | -35.4
Cc1ccc(S(=O)(=O)CC(=O)Nc2cccc(C)n2)cc1 | 6.48
CCCN1C2CCCC1CC(NC(=O)c1ccccc1OC)C2 (centres unmarked) | -3.42
O=c1c2c3c(sc2n(CCN2CCOCC2)c(=O)n1Cc1ccco1)CCCCC3 | -44.3
Cc1cc(C)n2nc(C(=O)Nc3cccc(S(=O)(=O)N(C)c4ccccc4)c3)nc2n1 | -68.3
Cc1cccn2c(=O)c3cc(C(=O)NCc4ccco4)c(=N)n(C4CCCC4)c3nc12 | -78.8
CCc1ccc2c(CC(=O)Nc3cccc(S(=O)(=O)N4CCOCC4)c3)coc2c1 | -0.796
Cc1ccc(OCc2nnc(SCC(=O)N3CCc4ccccc43)n2C)cc1 | 16.4
CC(NC(=O)c1ccco1)c1ccc(-n2ccnc2)cc1 (centres unmarked) | -37
CCOC(=O)C1(Cc2ccc(Cl)cc2)CCN(C(=O)C2=NNC(=O)CC2)CC1 | -69.6
Cc1ccc(S(=O)(=O)N2CCCCC2)cc1C(=O)N(C)CCOc1ccccc1 | -48
COc1nc(NC(C)(C)C)nc(Oc2ccc(=O)n(C)n2)n1 | 16.8
O=C(Nc1ccc(F)cc1F)c1ccc2c(c1)OCCO2 | 15.4
CCc1ccc(CN2CCC(C(=O)Nc3cccc(-c4nnc(C)s4)c3)CC2)o1 | -33.6
O=C(NCCN1CCOCC1)c1ccc(Cl)c([N+](=O)[O-])c1 | 16.5
N#CCCn1cc(C(=O)Nc2ccc([N+](=O)[O-])cc2)c(-c2ccccc2)n1 | -80.1
